Rows were chosen to be rich in hits. Some 7.7% of all compounds tested hit in one or more screens of this group.
Sm TGR block = blocks Schistosoma mansoni thioredoxin glutathione reductase. Q962Y6. purified TGR, DTNB reduction, TNB absorbance 405 nm. Potency, µM (doses to about 114 µM), for inactives: at the highest dose activity change, negative = inhibition, hits mostly inhibitors. 3% of 360,000 active; further: potency means the concentration at half of the fitted maximal effect; nearly all actives have a fitted effect of over 60% in size
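Kinetic colorimetric format: TGR-catalysed, NADPH-driven DTNB reduction monitored via TNB absorbance. Enzyme dispensed at 20 nM; compound exposure 15 min at room temperature before reaction start.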
TbPYK inhibitor = inhibitors of Trypanosoma brucei pyruvate kinase; Q57TT1; TbPYK enzyme, Kinase-Glo Plus ATP luminescence, 45 min; Potency, µM (highest dose often 76.8 µM), for inactives: top-dose activity, negative = inhibition, hits mostly inhibitors; 0.12% of 410,000 active; AID 624173; further: potency means the concentration at half of the fitted maximal effect; nearly all actives have a fitted effect of over 50% in size
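Luminescence from Kinase-Glo Plus, added after a 45-minute room-temperature reaction, served as the end-point read-out. The enzyme and substrate were preincubated with compound before ADP (130 uM final) initiated turnover. Concentration-effect curves came from normalized qHTS data.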
Giardia FBPA inh = inhibitors of Giardia lamblia fructose-1,6-bisphosphate aldolase; A8B2U2; AID 2451; 0.71% of 290,000 active; purified Giardia FBPA; Potency, µM (top dose mostly 59.6 µM), for inactives: at the top dose activity, negative = inhibition, most hits filed as inhibitors; further: potency means the concentration at half of the fitted maximal effect; nearly all actives have a fitted effect of over 55% in size
Target sequence (A8B2U2 whole entry, looked up): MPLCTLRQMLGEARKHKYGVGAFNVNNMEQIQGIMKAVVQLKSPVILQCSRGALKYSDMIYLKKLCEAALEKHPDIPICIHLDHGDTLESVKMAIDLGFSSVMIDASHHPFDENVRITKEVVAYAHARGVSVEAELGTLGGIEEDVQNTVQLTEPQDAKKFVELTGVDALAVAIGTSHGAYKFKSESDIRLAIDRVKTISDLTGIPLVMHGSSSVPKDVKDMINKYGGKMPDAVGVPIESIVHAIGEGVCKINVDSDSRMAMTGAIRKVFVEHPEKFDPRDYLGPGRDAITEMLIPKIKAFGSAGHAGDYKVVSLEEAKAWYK
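40 nM FBPA preincubated 10 min at RT with compound (up to 57.5 uM final), then substrate plus GAPDH/TPI/NAD/arsenate coupling and diaphorase/resazurin added. Fluorescence read after 20 min at RT, 525/598 nm.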
FMDV antiviral = foot and mouth disease virus antiviral activity. FMDV antiviral cell-based qHTS. Potency, µM (series often up to 57.9 µM), for the others: at the highest dose activity change, negative = inhibition, usual class: inhibitors. 1.2% of 410,000 active; calls by dose curve; tested in HEK293T cells; further: read-out not given here; potency means the concentration at half of the fitted maximal effect; nearly all actives have a fitted effect of over 45% in size
RE007 growth inh = less growth of the S. pombe RE007 Vpr strain. S. pombe RE007 Vpr strain, BacTiter-Glo ATP luminescence, 24 h. Potency, µM (titrated, usually from 92.2 µM), for inactives: at the highest dose activity change, negative = less growth, most hits filed as inhibitors. 0.21% of 360,000 active. AID 651644; active means well fitted falling curve with a large enough effect; inconclusive means small, poorly fitted or top-dose-only effect; inactive means no such curve, though single readings can be large or run the other way; further: potency means the concentration at half of the fitted maximal effect; nearly all actives have a fitted effect of over 50% in size
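Fission yeast strain RE007, carrying one chromosomally integrated HIV-1 vpr copy, was seeded at OD 0.01 in PMG+AL medium with 23 nL pinned compound. After 24 h at 30 °C and 99% humidity, viability was read by BacTiter-Glo luminescence.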
HCMV antiviral = inhibitors of human cytomegalovirus | HFF cells, HCMV-luciferase reporter, 72 h; hits give low values | activity change, negative = inhibition, % at 57.5 µM | 4.5% of 410,000 active; in the data active means activity change below about -60%; inconclusive means no clear call, values can overlap the other calls; inactive means above about -39%
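Screen run at 2 compound doses on HFFs infected with reporter HCMV, MOI 1 PFU/cell. Luciferase activity from cell lysates at 72 h post infection gave inhibition relative to buffer-only and Salinomycin wells.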
* = called active by the depositor. Unless noted, the call rests on the fitted dose curve; in most records, active means well fitted curve in the direction sought with a large enough effect; inconclusive means small, poorly fitted or top-dose-only effect, or another doubt; inactive means no such curve, though single readings can be large; an effect the other way counts as inactive or inconclusive. On the % scale 0 is the no-effect control and ±100 the full control effect.

`COc1ccccc1CCNC(=O)C(=O)NCC(c1ccco1)S(=O)(=O)c1ccc(F)cc1` (stereo not given) gave Sm TGR block 18µM*, TbPYK inhibitor -16%, FMDV antiviral -17% and HCMV antiviral -15.
For CC(Cc1ccccc1)NCC(=O)Nc1cc(N(C)C)nc2ccccc12 (stereo not given) the results were Sm TGR block 12%, TbPYK inhibitor 18%, Giardia FBPA inh inconclusive, FMDV antiviral -21%, RE007 growth inh -25% and HCMV antiviral -25.
Screening O=C(NCc1ccco1)[C@@H]1CSC2c3ccccc3C(=O)N21 (stereo not given in full) returned Sm TGR block 32µM*, TbPYK inhibitor -14%, Giardia FBPA inh -7%, FMDV antiviral 5%, RE007 growth inh -2% and HCMV antiviral -18.
O=C1/C(=C/c2ccc(N3CCOCC3)o2)SC(=Nc2ccccc2)N1CCc1c[nH]c2ccccc12 was read as Sm TGR block 8.9µM*, TbPYK inhibitor -20%, Giardia FBPA inh -14%, FMDV antiviral -16% and RE007 growth inh 58%.
`O=C(Nc1ccc(NC(=S)NC(=O)C(c2ccccc2)c2ccccc2)cc1)c1ccccc1` gave TbPYK inhibitor 0%, FMDV antiviral inconclusive, RE007 growth inh -1% and HCMV antiviral -66*.
`Cn1nc(C(C)(C)C)cc1C(=O)NCc1ccc2c(c1)OCO2` gave Sm TGR block -24%, TbPYK inhibitor -7%, FMDV antiviral inconclusive, RE007 growth inh 17% and HCMV antiviral -83*.
COCCNC(=O)c1c(-c2ccccc2)c(-c2ccccc2)nn(C)c1=O was read as Sm TGR block 2%, TbPYK inhibitor -2%, FMDV antiviral 0% and HCMV antiviral 29.
CCOC(=O)c1ccc2c(c1)N(Cc1cccc([N+](=O)[O-])c1)C(=O)c1ccccc1S2 was read as Sm TGR block 4%, TbPYK inhibitor 3%, FMDV antiviral -21% and HCMV antiviral 8.
Screening COCCCn1c(-c2ccc(OC)cc2)cc(C(=O)NC2CCCCCCC2)c1C returned Sm TGR block -18%, TbPYK inhibitor 1%, Giardia FBPA inh 2%, FMDV antiviral -3%, RE007 growth inh 3% and HCMV antiviral -65*.
Screening Cc1ccc(NC(=O)c2cnn3c2NC(c2ccccc2)=CC3c2ccccc2)cc1 (stereo not given) returned Sm TGR block 8%, TbPYK inhibitor 1%, FMDV antiviral -18% and HCMV antiviral inconclusive.
O=C(Nc1ccccc1SC(=O)c1ccccc1)c1ccccc1 was read as TbPYK inhibitor inconclusive, FMDV antiviral 65%, RE007 growth inh inconclusive and HCMV antiviral -4.
For O=C(N/N=C/c1ccc(OCc2ccccc2)cc1)c1ccncc1 the results were Sm TGR block -3%, TbPYK inhibitor 1%, Giardia FBPA inh 0%, FMDV antiviral 10%, RE007 growth inh -6% and HCMV antiviral -11.
Screening Cc1cccc(N2CCN(C(=O)c3c(C)oc4ncnc(N5CCCCC5)c34)CC2)c1C returned Sm TGR block -9%, TbPYK inhibitor -2%, FMDV antiviral -20% and HCMV antiviral -11.
`COc1ccc(N(C)S(=O)(=O)c2cccc(C(=O)N3CCN(Cc4ccc5c(c4)OCO5)CC3)c2)cc1` gave Sm TGR block 2%, TbPYK inhibitor -5%, FMDV antiviral inconclusive, RE007 growth inh -3% and HCMV antiviral -10.
CC(C)=CC1C(C(=O)OC(C#N)c2cccc(Oc3ccccc3)c2)C1(C)C (stereo not given) was read as HCMV antiviral 11.
For O=S(=O)(NCCN1CCN(S(=O)(=O)c2ccccc2F)CC1)c1ccccc1F the results were TbPYK inhibitor 0%, FMDV antiviral -16%, RE007 growth inh 4% and HCMV antiviral -37.
